This note sets out measurements from PubChem BioAssay (NCATS).

Assay [1] concerns the target Cellular tumor antigen p53 (Homo sapiens) (UniProt P04637). The assay can be described thus: Primary qHTS for small molecule compounds that upregulate eGFP-tagged delta133p53alpha (in N-terminal) cells. (AID 2060322). Further: nearly all actives have a fitted effect of over 75% in size. Further: potency means the concentration at half of the fitted maximal effect.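 On activation: cells pre-induced with doxycycline then dosed without doxycycline; series mostly up to about 56 µM; 0% = DMSO vehicle and 100% = reference activator.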 Particulars: NCI-H358 eGFP-delta133p53alpha fluorescence, 24 h; activation: hits give high values. In short, it runs like this: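 NCI-H358 cells pre-induced 24 h with 10 ng/ml doxycycline for eGFP-delta133p53alpha, plated dox-free and exposed 24 h at 37C to titrated compounds. Fixed, Hoechst-stained; gated GFP peak intensity by laser scanning cytometry, normalized to DMSO (0%) and 57.5 uM 5-azacytidine (100%).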
(qHTS replaces the single test concentration by a dilution series.)

Assay [2] has as its target Aldehyde dehydrogenase, mitochondrial (Homo sapiens) (UniProt P05091). Briefly: qHTS for Inhibitors of the Aldehyde Dehydrogenase Family (ALDH2) Primary screen (AID 2061308).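 Further: plate controls were vehicle for no effect and reference inhibitor for full effect; nearly all actives have a fitted effect of over 55% in size.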
The target of assay [3] is Retinaldehyde dehydrogenase 3 (Homo sapiens) (UniProt P47895). Briefly: qHTS for Inhibitors of the Aldehyde Dehydrogenase Family (ALDH1A3) Validation screen (AID 2061312). Further: nearly all actives have a fitted effect of over 45% in size. Further: potency means the concentration at half of the fitted maximal effect.
The target is the same in assay [4]. Briefly: qHTS for Inhibitors of the Aldehyde Dehydrogenase Family (ALDH1A3) Primary screen (AID 2061315).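 Further: plate controls were DMSO vehicle for no effect and reference inhibitor for full effect.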

“And” between values parts separate entries of the source, which are not always exact repeats. Equal entries are not always repeated. Inconclusive results are not listed. Unmarked numbers belong to inactive results. The source made the active and inactive calls. The call rests on the fitted dose curve; in most records, active means well fitted curve in the direction sought with a large enough effect; inconclusive means small, poorly fitted or top-dose-only effect, or another doubt; inactive means no such curve, though single readings can be large; an effect the other way counts as inactive or inconclusive.

Sequence of Cellular tumor antigen p53 (Homo sapiens) (P04637 whole entry, looked up): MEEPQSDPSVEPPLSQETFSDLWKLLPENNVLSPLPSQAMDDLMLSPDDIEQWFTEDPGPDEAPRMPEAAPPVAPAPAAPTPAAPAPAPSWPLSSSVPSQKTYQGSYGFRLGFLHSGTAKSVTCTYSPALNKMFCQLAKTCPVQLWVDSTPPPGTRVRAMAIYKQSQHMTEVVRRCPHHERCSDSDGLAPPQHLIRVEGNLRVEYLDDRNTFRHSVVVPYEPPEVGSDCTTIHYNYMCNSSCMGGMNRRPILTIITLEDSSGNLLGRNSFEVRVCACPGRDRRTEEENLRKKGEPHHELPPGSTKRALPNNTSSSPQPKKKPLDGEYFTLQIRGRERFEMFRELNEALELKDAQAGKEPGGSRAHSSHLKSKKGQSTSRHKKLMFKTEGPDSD

In the case of `CC(C)(F)C[C@@H](N[C@@H](c1ccc(-c2ccc(S(C)(=O)=O)cc2)cc1)C(F)(F)F)C(=O)NC1(C#N)CC1`, the activation in assay [1] is -8.11%. Moreover, the Potency result in assay [2], in assay [3] and in assay [4] was “inactive” each time.
Regarding `CN1CCC(NC(=O)c2cc(-c3c(O)cc(O)cc3Oc3ccc([N+](=O)[O-])cc3)on2)CC1`, the activation in assay [1] was 5.25%. The Potency result in assay [2], in assay [3] and in assay [4] was “inactive” in each case.
In the case of `O=C1C(Cc2ccc(O)cc2)N2C(=O)CCN(C(=O)NCc3ccccc3)C2CN1Cc1cccc2ccccc12` (stereo not given), the activation in assay [1] was 19.6%. In addition, the Potency result in assay [2], in assay [3] and in assay [4] was “inactive” throughout.
With `CCOc1ccc(CCNC(=O)c2cc3sc(Cl)cc3n2C)cc1OCC`, the activation in assay [1] was -10.5%. Further, the Potency entry in assay [2], in assay [3] and in assay [4] was “inactive” in each case.
As to `CCCC(=O)C1CCN(c2ncnc3c2CN(C(=O)c2ccc(-c4ccccc4)cc2)CC3)CC1`, the activation in assay [1] was -12.4%. The Potency entry in assay [2], in assay [3] and in assay [4] was “inactive” each time.
As for `CC(C)[N+]1(C)C2CCC1CC(OC(=O)C(CO)c1ccccc1)C2` (stereo not given), the activation in assay [1] was 3.82%. The Potency result in assay [2], in assay [3] and in assay [4] was “inactive” in each case.
For `CN1CC2CN(c3ccc4oc5ccccc5c(=O)c4c3)CC2C1` (stereo not given), in assay [1], the activation was 0.955%. The Potency entry in assay [2], in assay [3] and in assay [4] was “inactive” each time.
Consider `O=C(CC(c1ccccc1)c1ccccc1)N1CCN(C(c2ccccc2)c2ccccc2)CC1`, for which, in assay [1], the activation is 2.86%. In addition, the Potency entry in assay [2], in assay [3] and in assay [4] was “inactive” in each case.
Take `CC(C)c1ccc(-c2cc(=O)c3ccccc3o2)cc1`: the activation in assay [1] is -14.8%. In addition, the Potency entry in assay [2], in assay [3] and in assay [4] was “inactive” in each case.
For `CCOCCn1nc(CC)c2nc(N3CCC(C(=O)O)CC3)nc(Nc3cc(C)ccn3)c21`, the activation in assay [1] is 0%. For the same compound, the Potency result in assay [2], in assay [3] and in assay [4] was “inactive” each time.
For the compound `CN(C)CCC(CSc1ccccc1)Nc1ccc(S(=O)(=O)NC(=O)c2ccc(N3CCN(Cc4ccccc4-c4ccc(Cl)cc4)CC3)cc2)cc1[N+](=O)[O-]` (stereo not given), in assay [1], the Potency was 16.9 µM (active). Further, the Potency result in assay [2], in assay [3] and in assay [4] was “inactive” throughout.
Consider `Cc1ccc(C(=O)C(C)CN2CCCCC2)cc1` (stereo not given), for which the activation in assay [1] was -2.39%. For the same compound, the Potency entry in assay [2], in assay [3] and in assay [4] was “inactive” each time.
As for `C[C@@H]([C@@H](O)c1ccc(O)cc1)N1CCC(O)(c2ccccc2)CC1`, the activation in assay [1] is 5.25%. Moreover, the Potency entry in assay [2], in assay [3] and in assay [4] was “inactive” each time.
With `O=C(O)[C@@H]1C[C@H]2C[C@@H](CCc3nn[nH]n3)CC[C@H]2CN1`, the activation in assay [1] is 4.77%. The Potency entry in assay [2] and in assay [4] was “inactive” in each case. In addition, the Potency in assay [3] was 10 µM (active).
Take `CN1CCOC(c2ccccc2)c2ccccc2C1` (stereo not given): in assay [1], the activation was 0.837% and 6.21%. The Potency entry in assay [2], in assay [3] and in assay [4] was “inactive” each time.
Take `Cn1c2ccc(F)cc2c2c(C(=O)N3CCCC3)cn(-c3ccccc3)c(=O)c21`: in assay [1], the activation is -5.25%. In addition, the Potency result in assay [2], in assay [3] and in assay [4] was “inactive” each time.
As for `Cc1[nH]c2ccccc2c1CCNC(=O)c1cccs1`, in assay [1], the activation was -18.1%. The Potency result in assay [2], in assay [3] and in assay [4] was “inactive” each time.
With `O=C(CNC(=O)c1cccc(C(F)(F)F)c1)N[C@@H]1CCN(Cc2ccc(Cl)cc2)C1`, the activation in assay [1] was -2.86%. Further, the Potency result in assay [2], in assay [3] and in assay [4] was “inactive” throughout.
In the case of `CC1CC(OC(=O)C(O)c2ccccc2)CC(C)(C)C1` (stereo not given), in assay [1], the activation is 1.43%. In addition, the Potency result in assay [2], in assay [3] and in assay [4] was “inactive” each time.
Take `C[C@@H]1O[C@@H](O[C@H]2[C@H](Oc3cc(O)c(C(=O)CCc4ccc(O)cc4)c(O)c3)O[C@H](CO)[C@@H](O)[C@@H]2O)[C@H](O)[C@H](O)[C@H]1O`: the activation in assay [1] is -10.5%. The Potency entry in assay [2], in assay [3] and in assay [4] was “inactive” in each case.
For `C=C(F)c1sc(CNCCCNc2cc(=O)c3ccccc3[nH]2)c(C)c1Br`, the activation in assay [1] was 18.1%. The Potency entry in assay [2], in assay [3] and in assay [4] was “inactive” throughout.
Take `CCOC(=O)C(CCc1ccccc1)NC1CSC(c2cccs2)CN(CC(=O)O)C1=O` (stereo not given): the activation in assay [1] was -0.477%. The Potency entry in assay [2], in assay [3] and in assay [4] was “inactive” throughout.
On to `Cc1cc(C)c(-c2csc(NC(=O)c3ccccc3)n2)c(C)c1`, for which, in assay [1], the activation was 21%. Moreover, the Potency entry in assay [2], in assay [3] and in assay [4] was “inactive” throughout.
Regarding `O=C(O)CC1CCC(c2ccc(NC(=O)c3nnc(Nc4ccc(F)c(F)c4)o3)cc2)CC1` (stereo not given), the activation in assay [1] is -0.955%. The Potency result in assay [2], in assay [3] and in assay [4] was “inactive” throughout.
In the case of `O=C(NCCN1CCC(n2c(=O)[nH]c3ccccc32)CC1)c1ccc2ccccc2c1`, the activation in assay [1] was -1.43%. The Potency result in assay [2], in assay [3] and in assay [4] was “inactive” each time.
For `COc1cc(Br)c(S(=O)(=O)Nc2ccc(C(F)(F)F)c(O[C@@H]3CCN(C)C3)c2)cc1OC`, in assay [1], the activation is 12.4%. For the same compound, the Potency entry in assay [2], in assay [3] and in assay [4] was “inactive” in each case.
For the compound `COc1ccc(C2Sc3ccccc3N(CCN(C)C)C(=O)C2OC(C)=O)cc1` (stereo not given), in assay [1], the activation was -11.5%. Besides, the Potency result in assay [2], in assay [3] and in assay [4] was “inactive” each time.
Regarding `CC(C)(O)c1ccn2c(-c3ccc(F)c(-c4ccc(F)cc4C#N)c3)cnc2c1F`, the activation in assay [1] is -22.4%. Also, the Potency entry in assay [2], in assay [3] and in assay [4] was “inactive” each time.
As to `O=S(=O)(Nc1ccccc1N1CCCCC1)c1ccc(Cl)s1`, in assay [1], the activation was -11.9%. Also, the Potency entry in assay [2], in assay [3] and in assay [4] was “inactive” each time.
Consider `CCOC(=O)COc1ccc2c(c1)C[C@@H](NC[C@H](O)c1cccc(Cl)c1)CC2`, for which the activation in assay [1] was 11.9%. Besides, the Potency entry in assay [2], in assay [3] and in assay [4] was “inactive” throughout.
